“And” between values parts separate entries of the source, which are not always exact repeats. Equal values may be shown once. Read-outs that look alike come from different tables or passages of the source.
Experiments:
BRSK1 = settings: concentration: 1 μM, replicates: in singlicate; n = 1
BRSK2 = settings: concentration: 1 μM, replicates: in singlicate; n = 1
BTK = settings: concentration: 1 μM, replicates: in singlicate, n = 1
BUB1 = settings: concentration: 1 μM, replicates: in singlicate, n = 1
CAMK1B = settings: concentration: 1 μM, replicates: in singlicate, n = 1
CAMK1D = settings: concentration: 1 μM, replicates: in singlicate, n = 1
CAMK1G = settings: concentration: 1 μM, replicates: in singlicate; n = 1
CAMK1 = settings: concentration: 1 μM, replicates: in singlicate, n = 1
CAMK2A = settings: concentration: 1 μM, replicates: in singlicate; n = 1
CAMK2B = settings: concentration: 1 μM, replicates: in singlicate; n = 1
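Also: KINOMEscan kinase panel screen.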

| Structure (SMILES) | %Inh (BRSK1) | %Inh (BRSK2) | %Inh (BTK) | %Inh (BUB1) | %Inh (CAMK1B) | %Inh (CAMK1D) | %Inh (CAMK1G) | %Inh (CAMK1) | %Inh (CAMK2A) | %Inh (CAMK2B) | %Inh (BTK; 1 µM) | %Inh (BUB1; 1 µM) | %Inh (CAMK1B; 1 µM) | %Inh (CAMK1D; 1 µM) | %Inh (CAMK1; 1 µM) |
| --- | --- | --- | --- | --- | --- | --- | --- | --- | --- | --- | --- | --- | --- | --- | --- |
| CN1CCC(n2cnc(-c3ccc(F)cc3)c2-c2ccnc(NC3CCNCC3)n2)CC1 [SB-229482] | 0% | 0% | 10% | 17% | 28% | 0% | 2% | 0% | 0% | 0% |  |  |  |  |  |
| Cc1ccc(C)c(NC(=O)NCCNc2ccnc(Nc3ccc(F)cc3)n2)c1 [GSK1379878] | 0% | 0% | 0% | 14% | 28% | 2% | 62% | 5% | 0% | 0% |  |  |  |  |  |
| COc1ccc(Nc2nccc(N3CCC(NC(=O)Nc4ccc5c(c4)OCO5)C3)n2)cc1 (stereo not shown) [GSK1379745] | 0% | 2% | 32% | 33% | 0% | 8% | 4% | 8% | 0% | 1% |  |  |  |  |  |
| COc1ccc(Nc2nccc(N3CCC(NC(=O)c4cccc(NC(C)=O)c4)C3)n2)cc1 (stereo not shown) [GSK1379732] | 0% | 0% | 36% | 54% | 9% | 8% | 0% | 13% | 0% | 0% |  |  |  |  |  |
| CSc1ccc(NC2=C(c3ccccc3Cl)C(=O)NC2=O)cc1 [SB-342411] | 0% | 12% | 0% | 0% | 0% | 22% | 19% | 3% | 18% | 13% |  |  |  |  |  |
| C[C@@H]1CCN(C(=O)CO)C[C@@H]1N(C)c1ncnc2[nH]ccc12 | 13% | 0% | 0% | 0% | 29% | 0% | 0% | 0% | 0% | 0% |  |  |  |  |  |
| O=C(Nc1n[nH]c2nc(-c3ccco3)c(Br)cc12)c1ccc(CN2CCCC2)cc1.O=C(O)[C@H](O)[C@@H](O)C(=O)O [SB-742352] | 51% | 24% | 0% | 0% | 0% | 8% | 0% | 0% | 2% | 0% |  |  |  |  |  |
| Cc1cc(N2CCC(NS(=O)(=O)c3ccc(F)cc3)CC2)nc(Nc2cccc(C#N)c2)n1.O=C(O)C(F)(F)F [GSK1653537] | 7% | 0% | 0% | 0% | 0% | 8% | 0% | 16% | 0% | 0% |  |  |  |  |  |
| Cc1ccc(NC(=O)c2cccc(C#N)c2)cc1-c1ccc(C(=O)Nc2ccncc2)cc1 [GSK1398463] | 15% | 0% | 0% | 27% | 0% | 42% | 67% | 49% | 7% | 6% |  |  |  |  |  |
| N#Cc1ccc(Oc2ccc(Nc3ncnc4cc[nH]c34)cc2Cl)cc1 | 3% | 0% | 0% | 12% | 0% | 33% | 17% | 24% | 21% | 22% |  |  |  |  |  |
| COC(=O)c1cccc(NC(=O)NCCNc2ccnc(Nc3ccc(F)cc3)n2)c1 [GSK1379883] | 0% | 0% | 0% | 10% | 2% | 21% | 0% | 27% | 0% | 0% |  |  |  |  |  |
| O=C(NCCCN1CCCC1=O)c1cnc(NCc2cc(Cl)ccc2Cl)nc1NC1CCNCC1 | 6% | 0% | 0% | 0% | 21% | 6% | 0% | 0% | 0% | 0% |  |  |  |  |  |
| O=C(CCO)NCCn1ccc2ncnc(Nc3ccc(Oc4cccc(C(F)(F)F)c4)c(Cl)c3)c21 | 0% | 0% | 0% | 0% | 0% | 7% | 0% | 0% | 0% | 0% |  |  |  |  |  |
| CC(C)N1CCC(n2cnc(-c3ccc(F)cc3)c2-c2ccnc(N)n2)CC1 [SB-223132] | 0% | 0% | 13% | 15% | 0% | 0% | 0% | 0% | 4% | 0% |  |  |  |  |  |
| CNc1nccc(-c2c(-c3ccc(F)cc3)ncn2C2CCN(C)CC2)n1 [SB-222903] | 0% | 0% | 0% | 75% | 0% | 0% | 0% | 0% | 0% | 0% |  |  |  |  |  |
| Nc1nc(-c2cccnc2)c(-c2ccnc3ccccc23)s1 [GW684083] | 10% | 0% | 8% | 58% | 0% | 6% | 0% | 8% | 0% | 0% |  |  |  |  |  |
| Cc1ccc(O)cc1Nc1cc(C(F)(F)F)nc2ccc(-c3ccncc3)cc12 [GW630823] | 3% | 0% | 0% | 0% | 0% | 14% | 1% | 8% | 20% | 2% |  |  |  |  |  |

| Structure (SMILES) | %Inh (BRSK1) | %Inh (BRSK2) | %Inh (BTK) | %Inh (BUB1) | %Inh (CAMK1B) | %Inh (CAMK1D) | %Inh (CAMK1G) | %Inh (CAMK1) | %Inh (CAMK2A) | %Inh (CAMK2B) | %Inh (BTK; 1 µM) | %Inh (BUB1; 1 µM) | %Inh (CAMK1B; 1 µM) | %Inh (CAMK1D; 1 µM) | %Inh (CAMK1; 1 µM) |
| --- | --- | --- | --- | --- | --- | --- | --- | --- | --- | --- | --- | --- | --- | --- | --- |
| NC(=O)c1sc(-n2cnc3ccccc32)cc1OCc1ccccc1F [GSK1024306] | 5% | 0% | 0% | 20% | 31% | 0% | 0% | 0% | 0% | 0% |  |  |  |  |  |
| CC(C)(C)c1ccc(-n2cnc3c(N)ncnc32)cc1 [SKF-97263] | 18% | 0% | 0% | 18% | 12% | 9% | 0% | 10% | 0% | 0% |  |  |  |  |  |
| Cl.Cl.c1ccc(-c2cc3ccncc3cc2OC2CCNCC2)cc1 [GSK1122999] | 17% | 6% | 0% | 0% | 0% | 20% | 29% | 3% | 0% | 0% |  |  |  |  |  |
| Fc1ccc(-c2ncn(CCCNCc3ccccc3)c2-c2ccncc2)cc1 | 0% | 0% | 0% | 12% | 0% | 4% | 0% | 2% | 21% | 6% |  |  |  |  |  |
| COC(=O)c1c(-c2ccccc2)c2cc(Cl)ccc2c(=O)n1Cc1ccc(S(C)(=O)=O)cc1 | 0% | 0% | 25% | 0% | 0% | 0% | 9% | 2% | 0% | 0% |  |  |  |  |  |
| COc1ccc(-c2nc3n(c2-c2ccncc2)CCC3)cc1 [SKF-104493] | 0% | 0% |  |  |  |  | 0% |  | 0% | 0% | 14% and 0% | 67% and 78% | 0% and 26% | 12% and 7% | 0% and 7% |
| CCCc1ccc(S(=O)(=O)NC2CCN(c3ccnc(Nc4ccc(OC)cc4)n3)C2)cc1 (stereo not shown) [GSK1379737] | 0% | 0% | 0% | 47% | 0% | 11% | 0% | 5% | 0% | 0% |  |  |  |  |  |
| FC(F)(F)c1ccc(-c2nn3ncccc3c2-c2ccnc(Nc3cccc(C(F)(F)F)c3)n2)cc1 [GW828205] | 0% | 0% | 49% | 0% | 0% | 18% | 0% | 11% | 0% | 0% |  |  |  |  |  |
| COc1ccc(NC(=O)c2ccc(-c3cc(-c4nnc(C)o4)ccc3C)cc2)cc1 [GW595885] | 0% | 0% | 0% | 40% | 4% | 8% | 0% | 4% | 0% | 0% |  |  |  |  |  |
| Fc1cccc(COc2ccc(Nc3ncnc4cc[nH]c34)cc2Cl)c1 | 2% | 0% | 0% | 1% | 7% | 0% | 10% | 29% | 27% | 28% |  |  |  |  |  |
| COc1ccc(-c2oc3ncnc(N)c3c2-c2ccc(OC)cc2)cc1 [SB-589132] | 12% | 0% | 54% | 64% | 13% | 7% | 0% | 19% | 0% | 0% |  |  |  |  |  |
| CSc1nn2c(=O)cc(N3CCOCC3)nc2n1Cc1cccc(Cl)c1Cl [GSK2347225] | 0% | 0% | 0% | 0% | 0% | 8% | 17% | 0% | 0% | 0% |  |  |  |  |  |
| Oc1ccc2ncnc(Nc3ccc(OCc4ccccc4)cc3)c2c1 [GI262866] | 2% | 0% | 4% | 18% | 1% | 4% | 0% | 17% | 0% | 0% |  |  |  |  |  |
| Fc1cccc(COc2ccc(Nc3ncnc4sc(-c5ccc[nH]5)cc34)cc2Cl)c1 [GW707818] | 1% | 16% | 5% | 25% | 9% | 22% | 0% | 25% | 0% | 0% |  |  |  |  |  |
| CCc1nc(-c2cccc(C)c2)c(-c2ccnc(NC(=O)c3ccccc3)c2)s1 | 0% | 17% | 42% | 17% | 0% | 7% | 0% | 13% | 4% | 0% |  |  |  |  |  |
| CC(C)(C)OC(=O)NC1CCCN(c2cc(-c3ccc4c(N)n[nH]c4c3)nc(N)n2)C1 (stereo not shown) [GSK2286096] | 0% | 0% | 0% | 0% | 25% | 21% | 11% | 16% | 0% | 0% |  |  |  |  |  |
| Clc1cc(Nc2ncnc3cc[nH]c23)ccc1OCc1ccccn1 | 0% | 1% | 0% | 0% | 4% | 33% | 27% | 35% | 0% | 0% |  |  |  |  |  |

From publication PMC5540273 (PLoS ONE, 2017)
